# Over roughly 33,000 sequences, “E-score (-0.5 to 0.5)” has its median near -0.0014; the highest 2% begin near 0.25. The sample as a whole holds a higher share of the highest values than the screen did.
# Target: T1, Cad1 (UniProt P24813)
# T1 sequence: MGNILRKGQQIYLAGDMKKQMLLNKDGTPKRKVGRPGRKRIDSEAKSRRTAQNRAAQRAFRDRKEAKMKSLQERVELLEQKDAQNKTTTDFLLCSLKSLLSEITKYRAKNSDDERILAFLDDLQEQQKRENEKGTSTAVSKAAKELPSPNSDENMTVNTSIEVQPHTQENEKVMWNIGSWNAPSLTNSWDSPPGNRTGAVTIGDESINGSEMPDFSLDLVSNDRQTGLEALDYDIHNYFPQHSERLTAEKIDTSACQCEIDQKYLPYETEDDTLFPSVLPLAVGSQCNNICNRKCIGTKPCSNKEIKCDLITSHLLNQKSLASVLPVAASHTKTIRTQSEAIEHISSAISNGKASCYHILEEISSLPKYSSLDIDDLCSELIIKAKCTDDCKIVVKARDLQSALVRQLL
# Assay: PBM E-score (8-mer binding enrichment) (E-score (-0.5 to 0.5)); higher = stronger / more preferred TF binding
# Conditions: protein concentration: 100 nM; construct: GST-full length
# Experimental: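 Universal 'all 10-mer' protein binding microarrays (Agilent AMADID 015681) probed with GST-tagged S. cerevisiae TFs (full-length or DBD) made by in vitro transcription/translation (PURExpress), about 100-200 nM. Bound TF was detected with fluorescent anti-GST. Each ungapped 8-mer (which stands for itself and its reverse complement) is scored by the PBM enrichment score (E-score), a modified Wilcoxon-Mann-Whitney statistic from -0.5 to +0.5, computed with the Universal PBM Analysis Suite. Scale: above 0.35 generally sequence-specific binding.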
row,Sequence,PBM E-score
1,AACTTGAA,0.109
2,CGCGCTAA,0.256
3,CTAGGTGC,-0.221
4,CGAGGCAG,0.0833
5,CCATATGA,-0.0943
6,CCAGTCGG,-0.238
7,ATAACGAC,0.189
8,ATACGTAT,0.298
9,CAGTAATA,0.249
10,AAGATTAG,0.144
11,ATAATAAA,0.243
12,CGTTATAA,0.163
13,AAAATTTT,0.234
14,CTTTCAGA,0.0705
15,CTATCATA,0.148
16,AACGCACC,-0.0282
17,AAAATTAA,0.209
18,ATGCCCGA,-0.0531
19,CAAATATA,-0.0118
20,GCTTACGA,0.258
21,GTTCGGAA,0.174
22,AAAGCCTC,-0.186
23,TCGGTACA,-0.0456
24,ACATAATG,0.172
25,ATATCATA,0.166

row,Sequence,PBM E-score
1,ACTTGTGG,-0.0436
2,CACTTAAC,0.00927
3,ACGCAGGG,-0.155
4,GGCGTCCC,-0.213
5,GAATAACA,0.252
6,ATCAGAAG,-0.0366
7,CAATCAAC,0.228
8,AGTAATAT,0.346
9,TATCATGA,0.16
10,CTATTAAC,0.141
11,ATTATAAC,0.0512
12,AAATAAAA,-0.0112
13,GGTTACTA,0.0723
14,CACCGCCC,-0.0109
15,CTGCTTAA,0.0117
16,AGAATTCT,0.278
17,CGCCCAGC,0.0197
18,GCTAATCA,0.215
19,AGTCACTA,0.0232
20,ACTGCACT,0.0895
21,TACTAATA,0.285
22,GTATTAGA,0.26
23,TCGCAGAA,-0.192
24,GATGCAGA,0.146
25,ACAACCAT,0.281

row,Sequence,PBM E-score
1,CCTAATCG,0.168
2,CACTAAGC,0.0972
3,TACATTAA,0.26
4,AAATATGA,0.234
5,GATTAAAC,0.0432
6,CTAGATAG,0.0131
7,ATTTTTCC,0.0266
8,GTCTGCTA,0.218
9,CACCACAC,0.151
10,GGTAAACA,0.124
11,AATGCGCC,-0.00918
12,AGCTAGCA,-0.0255
13,CAGGTGCC,-0.0801
14,CTAGCTAC,-0.0695
15,TGCGCTAA,0.156
16,ATGTAATG,0.281
17,AATAAACT,0.12
18,GGATTACA,0.0354
19,AGTCGGAA,0.0204
20,CTGATTAC,0.334
21,ATTGTCAG,0.306
22,GTTACGTA,0.0792
23,AGAACCAA,-0.131
24,ATCGCGCC,0.143
25,ATGACATC,0.232

row,Sequence,PBM E-score
1,AAATAGTG,0.258
2,GATAAATA,0.123
3,CGCATTCC,-0.216
4,CTAGCCCA,-0.145
5,AGCGAAGA,-0.118
6,CCAGTAAA,-0.0575
7,GAACACTA,0.0513
8,GGTATACA,0.0215
9,GACAGATA,0.0715
10,GGTCTCAA,-0.0801
11,ATATAATC,0.0826
12,CTCGGATA,0.193
13,AGAGTGTC,0.198
14,AATTTCTG,0.0718
15,GCACGTGC,0.32
16,CGCGCTAG,0.238
17,ACCAATAC,-0.106
18,AATAAAGA,0.195
19,GCATAAGC,0.254
20,AAACTAAG,0.166
21,CTGTCCGA,0.189
22,AATTTAAC,0.124
23,CTGCTTAC,0.276
24,TAATATCA,0.167
25,CGCACTAA,0.155

row,Sequence,PBM E-score
1,CTGTCAGC,0.118
2,AAAATATA,0.208
3,ATGTAACC,-0.0284
4,ATTGAATA,0.281
5,ACACAATC,0.0563
6,AACATAAC,0.135
7,GTCGGTAA,-0.116
8,ACCAAGGC,-0.0921
9,ATCTCGCA,0.0847
10,GTGCATCA,0.128
11,ATGATTAA,0.32
12,ATCAGTTA,0.212
13,ATTAATCG,0.234
14,TCCGCTCA,-0.195
15,AAAGATAT,0.277
16,AATAGGGT,0.0291
17,GTTACGAA,0.17
18,ATGGCCTG,0.0685
19,GCCCATAC,-0.1
20,CGCGCTTA,0.262
21,ACAAATAC,0.271
22,AGCTCCAC,-0.0867
23,AGTCGACA,0.22
24,GAAATTCA,0.169
25,CACTAACC,0.0546

row,Sequence,PBM E-score
1,CAGTAGTC,-0.207
2,ACTCGAGA,-0.0156
3,ATTATTAC,0.0832
4,CGCATGTC,0.0303
5,AATGCCGT,0.107
6,AAATTAGA,0.191
7,TATCGCGA,0.259
8,AATCGCGT,0.107
9,AATAAATA,0.313
10,ACAGAACC,0.0474
11,CATGGAAA,0.161
12,CTCGTAAG,0.264
13,GATTCCTA,0.0143
14,CACTAGAA,-0.0573
15,ATAAATTC,0.091
16,CGAGGCGA,0.0962
17,ATAGCTAA,0.0748
18,CCTAGTGA,-0.171
19,ATAATTAC,0.295
20,ACTCCGTA,-0.228
21,CTCGCGAC,0.15
22,ATGATATG,0.29
23,GTTTATCA,0.173
24,AAAAGTGT,-0.074
25,AGATACAG,0.0445

row,Sequence,PBM E-score
1,ATACACTA,0.205
2,CACGGAAG,-0.00842
3,CCGGTTAG,0.0658
4,AGGTAAAT,-0.00978
5,ATATACTC,-0.0465
6,AATGCATT,0.229
7,ATAATTAG,0.285
8,AGGATGGG,-0.107
9,GATCAAAA,0.144
10,TATCGCAA,0.22
11,ATTTATAC,0.226
12,ACAAGCGG,0.0904
13,GATAATCA,0.169
14,CCGCATTA,0.172
15,GCAAATAC,0.0468
16,AATCGACC,-0.051
17,GACACTGC,-0.0407
18,GATGACAA,0.304
19,CAGGTTTC,0.111
20,ATAATCAA,0.157
21,ACCAAAAT,0.0849
22,ACAGACAC,0.122
